Reference: publication PMC7826789 (International Journal of Molecular Sciences, 2021)

Columns and labels:
Conditions in all cases: Compound Concentration (nM):1000
RET(V804M) = system: RET(V804M)
RET = system: RET
RIOK1 = system: RIOK1
RIOK2 = system: RIOK2
RIOK3 = system: RIOK3
RIPK1 = system: RIPK1
RIPK2 = system: RIPK2
RIPK4 = system: RIPK4
RIPK5 = system: T1, RIPK5
T1 construct: gene DSTYK

ROCK1 = system: ROCK1
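Further: KINOMEscan scanMAX binding as percent activity remaining versus control; lower means stronger binding.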

Row | SMILES | Percent Control (RET(V804M)) | Percent Control (RET) | Percent Control (RIOK1) | Percent Control (RIOK2) | Percent Control (RIOK3) | Percent Control (RIPK1) | Percent Control (RIPK2) | Percent Control (RIPK4) | Percent Control (RIPK5) | Percent Control (ROCK1)
1 | Cl.O=S1CCN(Cc2ccc(-c3ccc4ncnc(Nc5ccc(OCc6ccccc6)c(F)c5)c4c3)o2)CC1 [GW576924A] | 100% | 100% | 93% | 83% | 100% | 100% | 43% | 92% | 87% | 100%
2 | COc1ccc2cc(-c3c(-c4ccncc4)nc(-c4ccc(S(C)(=O)=O)cc4C)n3C)ccc2c1 [SB-633825] | 97% | 72% | 22% | 92% | 78% | 34% | 81% | 61% | 75% | 78%
3 | COc1ccc(COc2ccc(Cc3cnc(N)nc3N)cc2OC)cc1 [GW632580X] | 100% | 100% | 56% | 100% | 65% | 95% | 98% | 84% | 97% | 100%
4 | CCc1ccc(Oc2nccc(-c3c(-c4ccc(F)cc4)ncn3C3CCNCC3)n2)cc1 [SB-242719] | 100% | 100% | 57% | 97% | 72% | 100% | 59% | 100% | 82% | 100%
5 | O=C1Nc2ccc(C(=O)c3ccco3)cc2C1=Cc1cc(Cl)c(O)c(Cl)c1 [GW406108X] | 28% | 96% | 46% | 73% | 30% | 100% | 75% | 91% | 54% | 77%
6 | Cl.O=C(Nc1ccc(Oc2ccc3[nH]c(NC(=O)c4ccco4)nc3c2)cc1)Nc1cc(C(F)(F)F)ccc1F [GW683134A] | 0.4% | 0% | 64% | 98% | 40% | 21% | 48% | 100% | 100% | 73%
7 | Cl.O=C(O[C@H]1CN[C@H](C#Cc2cc3ncnc(Nc4ccc5c(cnn5Cc5ccccc5)c4)c3s2)C1)N1CCOCC1 [GSK200398A] | 100% | 100% | 100% | 100% | 100% | 100% | 16% | 84% | 100% | 96%
8 | Cl.c1ccc(Cc2nc3ccc(Nc4ncnc5ccccc45)cc3[nH]2)cc1 [GR269666A] | 100% | 100% | 100% | 88% | 100% | 100% | 67% | 98% | 98% | 100%
9 | COc1ccc2c(-c3ccnc(Nc4cccc(OC(F)(F)F)c4)n3)cnn2n1 [GW810372X] | 100% | 100% | 42% | 29% | 51% | 100% | 100% | 77% | 100% | 100%
10 | COC(=O)Nc1nc2ccc(Oc3ccc(NC(=O)Nc4cc(C(F)(F)F)ccc4F)cc3)cc2s1.Cl [GW693917A] | 0.5% | 0.1% | 62% | 100% | 54% | 45% | 25% | 76% | 100% | 79%
11 | CC(C)COC(=O)c1ccc2c(c1)/C(=C/Nc1ccc(S(N)(=O)=O)cc1)C(=O)N2 [GW416981X] | 26% | 100% | 21% | 100% | 15% | 100% | 100% | 100% | 48% | 36%
